Reference: PubChem BioAssay

experiment: viability loss of caspase-8 NB7 cells with TRAIL – with/without TRAIL, luminescence panel, confirmation (AID 651596); details: NB7 neuroblastoma + caspase-8, without TRAIL, NB7 Caspase-8, without TRAIL, mean of runs, at 10 µM

Q: With `CCCCCCCCCCCCCCCC[n+]1ccc(C(N)=O)cc1` as the molecule, how does the activity read?
A: The activity was 88.5%.

Q: For `Cc1ccc2nc(NC(=O)c3ccc(-c4nc5ccccc5s4)s3)sc2c1`, which activity is on record?
A: Its activity is 17%.

Q: With `Cc1ccc(S(=O)(=O)n2ccc3c(OCCOCCNCc4ccc(F)cc4)cccc32)cc1` as the molecule, how does the activity read?
A: Its activity is 26.4%.

Q: Which activity does the source give for `Cc1[nH]cnc1C(=O)N/N=C/c1c(Cl)cccc1Cl` here?
A: The activity was 57.6%.

Q: For `Nc1c(N(CCC2=CCCCC2)C(=O)COc2ccc(F)cc2Cl)c(=O)[nH]c(=O)n1Cc1ccccc1`, which activity is on record?
A: The activity was 79.4%.

Q: For `C#CC(=O)N(c1ccc(OC)cc1OC)C(C(=O)NC1CCCC1)c1cccs1` (centres undefined), which activity is on record?
A: Its activity is 99.6%.

Q: With `C#CCSc1nnc(-c2ccc(C)cc2)o1` as the molecule, how does the activity read?
A: The activity was 93.2%.

Q: With `Cc1ccc(CN=c2c([N+](=O)[O-])nn(-c3cccc(C)c3)n2O)cc1` as the molecule, how does the activity read?
A: Its activity is 24.7%.

Q: For `COc1ccc2[nH]c3c(NCCC4=CCCCC4)ncnc3c2c1`, which activity is on record?
A: The activity was 44.1%.

Q: With `Cc1ccc2nc(-c3ccc(NC(=O)COC(=O)c4cncc(Br)c4)cc3)sc2c1` as the molecule, how does the activity read?
A: Its activity is 60.1%.

Q: With `COc1ccccc1-c1nnc(-c2ccc(C)cc2)o1` as the molecule, how does the activity read?
A: The activity was 43.5%.

Q: For `N/C(CCS(=O)(=O)c1ccc(Cl)cc1)=N\OC(=O)c1ccccc1C(F)(F)F`, which activity is on record?
A: The activity was 93.6%.

Q: Which activity does the source give for `C/C(=N\NC(=O)COc1ccc(C(C)(C)C)cc1)c1ccc(-n2ccnc2)cc1` here?
A: Its activity is 49.1%.

Q: For `CC(=O)Nc1cccc(-c2csc(Nc3ccc(C)cn3)n2)c1`, which activity is on record?
A: Its activity is 30.4%.

Q: Which activity does the source give for `CCc1ccc(C(=O)Cn2ccsc2=N)cc1` here?
A: The activity was 66.6%.

Q: Which activity does the source give for `CN(C)c1ccc(Sc2ccc3nc(N)nc(N)c3c2)cc1` here?
A: Its activity is 73%.

Q: For `CCOC(=O)C1=CCN(S(=O)(=O)c2ccccc2C)C1c1ccc(Cl)cc1` (centres undefined), which activity is on record?
A: The activity was -8.28%.

Q: With `Cc1ccc(C(C)C)c(OCC(=O)Nc2ccc3c(c2)nc(CCN2CCCCC2)n3C)c1` as the molecule, how does the activity read?
A: Its activity is 39.4%.

Q: With `CCCCc1ccc(NC(=O)c2ccc(N(C)S(C)(=O)=O)cc2)cc1` as the molecule, how does the activity read?
A: The activity was 19.9%.

Q: For `COc1ccc(S(=O)(=O)N2CCN(c3ccc4nnc(-c5ccccc5)n4n3)CC2)cc1`, which activity is on record?
A: The activity was 66.5%.

Q: Which activity does the source give for `Cc1cccc(-n2ncc3c(N4CCC(C)CC4)ncnc32)c1` here?
A: Its activity is 34.7%.

Q: For `COc1cccc(NC(=O)c2cc3ccccc3o/c2=N\O)c1`, which activity is on record?
A: Its activity is 64.6%.

Q: For `Cc1nc2c(-c3ccccc3)cnn2c(N)c1-c1ccccc1`, which activity is on record?
A: Its activity is 90.9%.

Q: Which activity does the source give for `COc1ccc2cc(CNCCOCCOCCNCc3ccc4cc(OC)ccc4c3)ccc2c1` here?
A: The activity was -2.75%.

Q: For `COc1ccc2nc(-c3ccccc3)[nH]c2c1`, which activity is on record?
A: Its activity is 65.5%.

Q: For `Cc1ccc(C(=O)Nc2ccc3ncccc3c2)cc1`, which activity is on record?
A: The activity was 92.9%.

Q: With `COc1ccc(C(=O)NC(=O)Nc2cc(C)ccn2)cc1` as the molecule, how does the activity read?
A: Its activity is 95.4%.

Q: Which activity does the source give for `C/C(=N\Nc1nc2ccccc2[nH]1)c1ccc(N2CCOCC2)cc1` here?
A: Its activity is 74.9%.

Q: With `COc1ccc(/C=C(\C#N)c2nc3ccccc3[nH]2)cc1O` as the molecule, how does the activity read?
A: The activity was 72.5%.

Q: With `OCC1OC(n2ccc3c2ncn2ncnc32)C(O)C1O` (centres undefined) as the molecule, how does the activity read?
A: Its activity is 95.3%.

Q: For `CC(C)(C)c1ccc(NC(=O)c2ccsc2)cc1`, which activity is on record?
A: The activity was 71.9%.

Q: With `Cc1c(P(=S)(c2ccccc2)c2ccccc2)[n+]2ccccc2n1C/C=C/c1ccccc1` as the molecule, how does the activity read?
A: Its activity is 56.9%.

Q: With `Cn1cnc([N+](=O)[O-])c1Sc1nc(N)nc2c1ncn2C1OC(CO)C(O)C1O` (centres undefined) as the molecule, how does the activity read?
A: The activity was 75.4%.

Q: With `O=c1[nH]c(/C=C/c2ccccc2Cl)nc2ccccc12` as the molecule, how does the activity read?
A: Its activity is 65.7%.

Q: For `O=C(Nc1ccc2c(c1)CCC2)c1ccccc1F`, which activity is on record?
A: The activity was 36.4%.

Q: Which activity does the source give for `CC(=O)CSc1nc2cc3c(cc2cc1C#N)OCCO3` here?
A: Its activity is 35.5%.

Q: With `COc1ccc(CSc2nc3ccccc3[nH]2)cc1` as the molecule, how does the activity read?
A: The activity was 83.3%.

Q: For `Nc1ccccc1C(=O)NN=Cc1cccnc1`, which activity is on record?
A: The activity was 58.7%.

Q: For `Nc1nc(=S)c2ncn(C3OC(CO)C(O)C3O)c2[nH]1` (centres undefined), which activity is on record?
A: Its activity is 6.78%.
